Only some compounds are listed: those with a hit (about 4.2% of all), similar ones and a draw of the others.
SMARCA2 act = activators of SMARCA2 function; MG213 cells, MMTV-luciferase reporter, dexamethasone, overnight; activation, % at 9.1 µM; 370,000 tested, 1% active; AID 652017; in the data active = activation above about 7.8%;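 also: 0% = vehicle wells and 100% = reference activator wells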
hcDAF-12 act = activators of H. contortus DAF-12 nuclear receptor; HEK293 hcDAF-12 lit1-tk-luc reporter, luminescence; 0% DMSO, 100% Δ7-dafachronic acid; activation, % at 6.8 µM; 370,000 tested, 1.4% active; AID 652067;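 active = activation above the mean of all tested compounds plus 3 SD, cut at about 5.5% in these data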;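 also: 100% = response to 3 µM Δ7-dafachronic acid high control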
ssDAF12 agonist = S. stercoralis DAF-12 activation, primary screen. HEK293 ssDAF-12/GRIP1 lit1-tk-luc reporter, luminescence; % of 3 µM dafachronic acid response. activation, % at 6.8 µM. 370,000 tested, 1% active;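 active = activation above the mean over all tested compounds plus 3 SD, cut at about 0.9% in these data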;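 also: 0% = DMSO-only wells and 100% = 3 µM delta7-dafachronic acid wells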
DAX1 inh = inhibitors of DAX1 repression of SF-1 activated StAR promoter; inhibition, % at 6.8 µM; 370,000 tested, 1.1% active; HEK293T StAR-luciferase reporter, SF-1/DAX-1 repression relief;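 active = inhibition above the mean over all tested compounds plus 3 SD, cut at about 3.6% in these data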;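 also: 0% = DAX-1 cells with DMSO and 100% = cells lacking DAX-1 with DMSO; higher inhibition means more luminescence from relief of DAX-1 repression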
hgDAF12 agonist = hgDAF-12 agonism, primary luciferase screen | HEK293 GAL4-hgDAF12 UAS-luciferase reporter, agonist luminescence; normalized to butyrate control | activation, % at 6.8 µM | 370,000 tested, 1.8% active | AID 687014;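 active = activation above a cutoff set at the mean of all screened compounds plus 3 SD, cut at about 10% in these data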;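 also: 0% = DMSO wells and 100% = sodium butyrate wells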
* marks the source's active call; other numbers are inactive results.

SMILES | SMARCA2 act | hcDAF-12 act | ssDAF12 agonist | DAX1 inh | hgDAF12 agonist
CC(=O)OC1CC[C@]2(C#N)[C@H]3CC[C@]4(C)[C@H](C5C=CC(=O)O5)CCC4(O)C3CCC2(O)C1 (stereo partly specified) | 7.8* | 1 | -1 | 3 | -1
CC(=NCCc1ccccc1)c1c(O)n(C)c(=O)n(C)c1=O | -7 | -1 | -1 | 0 | -2
CC(Cc1ccccc1)N(C)CC1C(=O)C2CCC1C2 (stereo unspecified) | -2 | 0 | -1 | -1 | 0
CC(C)[C@H](NC(=O)N1C[C@H]2C[C@@H](C1)c1cccc(=O)n1C2)C(=O)Nc1ccccc1F | 0 | -2 | -1 | 0 | -1
O=C(CN1C(=O)COc2ccccc21)N1CCC2(CC1)OCCO2 | -1 | 0 | -1 | 0 | -1
Clc1ccc2[nH]c3c(c2c1)CCNC3 | 0 | -2 | 0.9* | 0 | 1
CC1(C)CN=C(Nc2nc3ccccc3s2)S1 | 4 | 5 | 1.5* | 3 | 10
C[C@H]1CCCC(=O)CCC/C=C/c2cc(O)cc(O)c2C(=O)O1 | -7 | -4 | -2 | -1 | -7
COC(=O)C1=C(c2c(C)noc2C)C[C@@H]2CC[C@H]1N2C(=O)NCCNC(C)=O | 0 | -2 | -1 | 1 | 1
c1ccc(C2(N3CCCCC3)CCCCC2)cc1 | -1 | -1 | -1 | 0 | 3
CC1CCN(CC(=O)c2ccccc2Cl)CC1 | 5 | 4 | 0 | 1 | 11*
COC(=O)c1c(C)[nH]c(C(=O)C(Cc2ccccc2)N(C)C)c1C (stereo unspecified) | -3 | 6.4* | 0 | 0 | 2
Nc1c(C(=O)NCCCc2ccccc2)c2nc3ccccc3nc2n1Cc1cccs1 | 0 | 2 | 2.3* | -2 | -4
CSC(=Nc1ccccc1)c1c(O)n(C)c(=O)n(C)c1=O | 0 | 5.7* | -1 | 0 | 4
CCOC(=O)[C@]12Cc3cc(C)ccc3[C@H]1N(Cc1ccccc1)C(=O)c1cc(F)c(F)cc12 | -4 | 0 | 0 | 1 | 2
C/C(=N\NC(=O)c1ccccc1)c1c(O)n(Cc2ccccc2)c(=O)[nH]c1=O | 5 | 3 | -1 | 1 | 11*
N#CC1=C(N)Oc2c(c(=O)sc3ccccc23)C1c1cccnc1 (stereo unspecified) | 1 | 0 | -2 | 4.1* | 0
Nc1ccc(N=Nc2ccccc2)cc1 | -3 | 0 | -1 | 0 | 2
CC12CC[C@H]3[C@@H](CCC4(O)C[C@H](O)CCC34/C=N/NC(=O)c3ccccc3F)C1(O)CCC2C1=CC(=O)OC1 (stereo partly specified) | -5 | 4 | -1 | 0 | 6
Cc1cc(/C=C2/C(=O)NC(=O)N(c3ccc(Br)cc3)C2=O)c(C)n1C | -2 | 5.9* | 0 | 0 | 3
COc1ccc(NC(=S)N2Cc3ccccc3-n3nncc3C2)c(OC)c1 | -6 | -1 | -1 | -1 | -1
Nc1ccc(Cl)c(Cl)c1 | 0 | 0 | 1.1* | 0 | 2
Cc1ccc(/C=C2\C(=O)NC(=S)N(c3ccc(F)cc3)C2=O)s1 | 7 | 4 | 0 | 4.0* | 7
COP(=O)(OC)OC=C(Cl)Cl | -3 | 0 | -1 | 1 | -4
CC1CCC(C(=O)NC(C(=O)N2CCC3(CC2)OCCO3)C(C)C)CC1 (stereo unspecified) | 0 | 2 | -1 | 0 | 0
SMILES | SMARCA2 act | hcDAF-12 act | ssDAF12 agonist | DAX1 inh | hgDAF12 agonist
COc1ccc2cc(C(=O)C3CCCN(C4CCOCC4)C3)ccc2c1 (stereo unspecified) | 1 | 3 | -2 | 4.4* | -3
CC(=NNC(=S)N1CC2CCC(CC2)C1)c1nccs1 | -4 | 5 | 0 | -1 | 12*
NC(Cc1ccccc1)c1nc2ccccc2[nH]1 (stereo unspecified) | 2 | 2 | 0 | 0 | 1
COc1ccc(-n2nc(C(=O)NCC(=O)N3CCC4(CC3)OCCO4)c3ccccc3c2=O)cc1 | 7 | 5.8* | -1 | 1 | 8
CN(C)C(=O)Oc1ccnc2cc(Cl)ccc12 | -2 | -2 | -2 | -1 | -2
COc1ccc(CNCC(=O)N2CCC3(CC2)OCCO3)cc1 | -2 | -1 | -1 | 0 | 5
O=C(O)c1cc2ccccc2n1C1CCN(Cc2ccccc2)CC1 | -1 | -3 | -1 | -1 | 2
COc1ccc(Br)cc1CNCCc1ccc2c(c1)OCO2 | -1 | -1 | -2 | 0 | 0
CN(C(=O)Oc1ccc(C(C)(C)C)cc1)c1ccccc1 | 4 | -2 | -1 | 0 | 11*
COC(=O)C1C(c2ccc(F)cc2)CC2CCC1N2C (stereo unspecified) | 1 | -1 | 0 | 0 | 2
Cc1cc(/C=C2\C(=O)NC(=O)N(c3cccc(Br)c3)C2=O)c(C)n1C | 1 | 0 | -1 | 0 | 0
COc1ccccc1N(CC(=O)NC1CCCCC1)C(=O)c1cnn(C(C)C)c1 | -3 | 3 | 1.3* | 0 | 0
O=c1[nH]c(=S)[nH]c(O)c1/C=C1/C=c2ccccc2=N1 | -4 | 5.8* | 0 | 0 | 3
C/C(=N\NC(=S)Nc1ccccc1)c1c(O)n(C)c(=O)n(C)c1=O | 1 | 4 | 0 | 1 | 11*
CCOC(=O)[C@]12Cc3cc(C)ccc3[C@H]1N(C(C)C)C(=O)c1ccccc12 | -4 | 2 | -1 | 4.2* | -1
COc1ccccc1CNC(=O)CCC(=O)N1C[C@H]2C[C@@H](C1)c1cccc(=O)n1C2 | -1 | 0 | -2 | -1 | 3
CN(C(=O)Oc1ccc(F)cc1)c1ccccc1 | 1 | 0 | -1 | 0 | -2
O=c1[nH]c2ccccc2n1C1CCN(C(CCc2ccccc2)c2nnnn2-c2ccc3c(c2)OCCO3)CC1 (stereo unspecified) | -6 | -3 | -1 | -4 | -5
CCC(NC(=O)OCc1ccccc1)P(=O)(Oc1ccccc1)Oc1ccccc1 (stereo unspecified) | -1 | -3 | -1 | -1 | 1
O=C(Nc1ccc(Cl)cc1)Nc1nccs1 | -1 | 2 | 0 | -2 | 11*
O=C(CSc1ccccc1)N1CCC2(CC1)OCCO2 | 4 | 3 | -1 | 3.9* | 4
Cc1cccc(CCNCc2cc3ccc(C)cc3[nH]c2=O)c1 | -1 | 1 | 0 | 0 | 1
C1=C(c2c[nH]c3ccccc23)CCN(Cc2ccccc2)C1 | -6 | -2 | -1 | -2 | -6
O=c1[nH]c(=O)n(-c2cccc(F)c2)c(O)c1/C=C1\C=Nc2ccccc21 | -3 | 5.7* | 0 | 0 | 1
Nc1c2c(nc3ccccc13)CCN(Cc1ccccc1)C2 | 2 | 6.1* | 0 | 0 | 4
CCOC(=O)[C@]12Cc3ccccc3[C@H]1N(C)C(=O)c1cc(OC)ccc12 | -3 | -1 | -2 | 3.7* | -2
